Laboratory results from PubChem BioAssay AID623868 (Vanderbilt High Throughput Screening Facility, 2012).
In all, about 2,100 compounds went through this assay and about 760 (36%) were called active. The list is a sample of the results. Unmarked numbers belong to inactive results.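 How the source made its calls: active means thallium-flux fluorescence traces judged by eye to show enhanced or reduced glutamate response, manual score 1 or -1, so both directions (some results past the limit were not filed as active); inactive means the rest, including fluorescent or raised-baseline compounds.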

Assay: thallium influx changes without GIRK channels – cell-based, HEK-293 rmGlu8, no GIRK, thallium flux, counter-screen for GIRK activator project, confirmation (AID 623868);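 further: extra codes mark interference with 3 for fluorescent and 4 for baseline rise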
Conditions: thallium flux fluorescence, at 10 µM, actives lie on both sides, codes: 1 enhancer, -1 blocker, 0 none, thallium stimulus containing EC20 glutamate

Compound	manual score
O=S(=O)(Nc1ccc(S(=O)(=O)Nc2cccc3ccccc23)cc1)c1ccccc1	0
CCCN1C(=O)/C(=C/c2ccc(N3CCCC3)c(C)c2)NC1=S	3
Cc1ccccc1C(=O)NNC(=S)NC(=O)COc1ccccc1	1 (active)
CCOC(=O)C1=C(c2ccccc2)NC(SC)=C(C#N)C1c1ccco1 (configuration not stated)	0
CCC/C(=N/NC(=O)c1csc(C)c1C)c1ccc(Cl)s1	0
COc1cc(/C=C2\SC(=S)NC2=O)ccc1OS(=O)(=O)c1ccccc1	1 (active)
CCn1c(O)c(N=NC2=NC(=O)CS2)c2cc(C)ccc21	1 (active)
COc1ccc(-c2nnc(NC(=O)c3ccc(S(=O)(=O)N4COCC4(C)C)cc3)o2)cc1	1 (active)
O=C(NC(=S)Nc1ccccn1)c1cc(-c2ccccc2)nc2ccccc12	1 (active)
Cc1ccc(S(=O)(=O)CC(=O)Nc2ccc(S(=O)(=O)Nc3onc(C)c3C)cc2)cc1	0
Cc1noc(C)c1CSc1nc2ccccc2c(=O)n1-c1ccc(F)cc1F	0
CCOC(=O)C(CC)n1cnc2c(nnn2-c2ccc(OC)cc2)c1=O (configuration not stated)	-1 (active)
COC(=O)c1cccc(NC(=S)Nc2cccc(Cl)c2Cl)c1	1 (active)
COc1ccc(/C=C2\N=C(SC)NC2=O)cc1	1 (active)
Fc1ccccc1CNC(=S)Nc1ccc(Cl)cc1	0
Cc1ccc(N(C(=O)CCC(=O)Nc2cc(C)on2)C(C(=O)NC2CCCC2)c2cccs2)cc1 (configuration not stated)	0
CC(=O)c1c(C)[nH]c(C(=O)COc2cc(C)cc(C)c2)c1C	0
Cc1cccn2c(=O)c(/C=N/O)c(N3CCCC3)nc12	0
c1ccc2c(N3CCCCCC3)nc(-c3ccncc3)nc2c1	0
COc1ccc(NC(=O)C(=O)NNC(=O)c2cccs2)c(OC)c1	1 (active)
Cc1cccc(NC(=S)NC(=O)c2cc(-c3ccccc3)nc3ccccc23)c1	0
CCN(CC)C(=O)CN(c1ccc2c(c1)OCO2)S(C)(=O)=O	0
CON(c1nc(Cl)nc(N(C)C)n1)S(=O)(=O)c1ccccc1Cl	0
CCCCOC(=O)Nc1ccc(C(=O)OCCC)cc1	0
Cc1[nH]n(-c2ccc(Cl)cc2)c(=O)c1/C=N/c1nnc(-c2ccccc2)s1	1 (active)
CCCC(=O)Nc1ccc(NC(=O)C2CC2)cn1	0

Compound	manual score
CCOC(=O)Cc1csc(NC(=S)NC(=O)c2ccccc2)n1	1 (active)
O=C(O)CCCCCNc1nc2ncn(Cc3ccccc3)c2c(=O)[nH]1	0
COC(=O)C1=C(C)NC(=O)/C1=C\c1ccco1	0
CN1CCN(c2ccccc2NS(=O)(=O)c2ccc3c(c2)CCN3C(=O)C2CCC2)CC1	0
Cc1cccc2sc(NC(=O)Cn3cccc3)nc12	1 (active)
Cc1cc(-c2n[nH]c(=S)n2/N=C/c2ccc(Br)s2)n[nH]1	1 (active)
Cc1ccc(C)c(OCC(=O)Nc2nc3ccc([N+](=O)[O-])cc3s2)c1C	0
Cc1cccc(C(=O)NC(=S)Nc2ccccc2C(F)(F)F)c1	1 (active)
Cc1ccc(NC(=O)CN2c3cccc4cccc(c34)S2(=O)=O)cc1S(=O)(=O)N1CCOCC1	0
CCOc1ccc(Nc2ncnc(N)n2)cc1	0
CCOC(=O)c1oc2nc(C(C)C)c3c(c2c1N)CC(C)(C)OC3	0
c1cn(CC2(Cn3ccnc3)COC2)cn1	0
CS(=O)(=O)c1ccc2nc(NC(=O)Nc3ccc(Cl)c(Cl)c3)sc2c1	0
COc1ccc(N2CCN(c3nc4c(c(=O)n(C)c(=O)n4C)n3Cc3ccccc3)CC2)cc1	0
Cc1ccccc1C(=O)Nc1nc(=S)ss1	1 (active)
CCc1ccc(CNCCNCC(C)O)cc1 (configuration not stated)	0
FC(F)(F)Oc1ccc(NC(=S)NCc2ccccc2)cc1	0
COc1ccc(Cn2nnnc2C(c2ccc(F)cc2)N2CCN(C3CCCC3)CC2)cc1 (configuration not stated)	0
O=C(CC(=O)Nc1ccccn1)Nc1ccccn1	0
Cc1ccc(-c2cnc(NC(=O)CCC(=O)N3CCCCC3)n2C)cc1	0
COc1ccc(S(=O)(=O)N(CCc2ccccc2)CC(=O)O)cc1	0
COC(=O)C1=NN(C(=O)c2ccc(Cl)cc2)C(O)(c2ccccc2)C1 (configuration not stated)	1 (active)
COCCn1c(CN(Cc2ccccc2)Cc2ccccc2)nc2c1c(=O)n(C)c(=O)n2C	0
CS(=O)(=O)N(CCc1ccccc1)CC(=O)NCc1ccc2c(c1)OCO2	0
O=C(NCCN1CCN(C(=O)Nc2ccccc2)CC1)Nc1ccccc1	0
COc1ccc(C(=O)NC(=S)NCCO)cc1Br	1 (active)
